Hit rate of the full screen: of about 220,000 compounds, about 16,000 (7.3%) were called active. Where a call stands in place of a potency, no number is given. Not shown: some 25% with an inconclusive outcome. Only a selection was taken, and actives are over-represented in it overall. Values without a mark were called inactive. Calls follow the shape of the dose curve; as a rule, active = well fitted inhibition curve with a large enough effect (not every such curve was filed as active); inconclusive = small, poorly fitted or top-dose-only effect, or another doubt; inactive = no such curve, though single readings can be large or run the other way.
Molecular target: Aldehyde dehydrogenase 1A1 (Homo sapiens) (UniProt P00352)
Sequence (P00352 whole entry, looked up): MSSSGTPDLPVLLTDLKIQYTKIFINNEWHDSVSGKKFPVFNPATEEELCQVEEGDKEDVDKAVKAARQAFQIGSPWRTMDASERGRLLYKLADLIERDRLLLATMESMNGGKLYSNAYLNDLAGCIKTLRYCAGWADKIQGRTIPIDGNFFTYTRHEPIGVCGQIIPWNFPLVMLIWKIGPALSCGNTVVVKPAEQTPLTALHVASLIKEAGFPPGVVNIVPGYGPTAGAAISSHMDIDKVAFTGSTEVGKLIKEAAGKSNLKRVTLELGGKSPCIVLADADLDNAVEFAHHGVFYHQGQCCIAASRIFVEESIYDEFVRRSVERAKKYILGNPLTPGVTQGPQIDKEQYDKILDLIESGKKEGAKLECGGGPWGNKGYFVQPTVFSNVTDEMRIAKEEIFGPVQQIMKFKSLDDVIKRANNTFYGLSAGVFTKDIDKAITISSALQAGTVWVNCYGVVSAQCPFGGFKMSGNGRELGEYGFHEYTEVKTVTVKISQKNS
Experiment: qHTS Assay for Inhibitors of Aldehyde Dehydrogenase 1 (ALDH1A1)
Details: Purified ALDH1A1, NADH fluorescence, propionaldehyde substrate; series mostly up to 75.3 µM
Potency is read from the fitted curve at half-maximal effect.

| Compound | Potency | activity, negative = inhibition |
| --- | --- | --- |
| COc1ccccc1-n1c(CNC(=O)c2ccccc2)nnc1SCC(=O)Nc1nnc(C)s1 | inactive |  |
| CCN(CC(=O)NCCc1ccccc1)S(=O)(=O)c1ccc(C)cc1 | inactive |  |
| O=C(Nc1cccc2ncccc12)C(Cl)(Cl)Cl | inactive |  |
| O=C(O)CCCCOn1ccnc1 | inactive |  |
| CC1=CC(C)(C)NC(=S)N1c1ccccc1 | inactive |  |
| COc1ccc(S(=O)(=O)N/N=C\c2ccc(OC)c(COc3ccc(C)cc3[N+](=O)[O-])c2)cc1 | 14.1 µM (active) |  |
| Cn1c(SCC(=O)Nc2ccc(Br)cc2F)nnc1-c1ccco1 | inactive |  |
| COc1cccc(Cn2c(=O)c(C)nc3cnc(Oc4ccccc4)nc32)c1 | inactive |  |
| CCN(CC(=O)NC1CCS(=O)(=O)C1)S(=O)(=O)c1ccccc1 (stereo unspecified) | inactive |  |
| Cn1cnnc1SCC(=O)Nc1ccc(N2CCOCC2)cc1 | inactive |  |
| O=C(O)COc1c(Cl)cc(Cl)c2cccnc12 |  | -8.71% [at 13.5 µM] |
| O=C(CCCN1C(=O)CCC1=O)Nc1ccc(Cl)c(C(F)(F)F)c1 | inactive |  |
| Cc1ccc(N2C(=O)C3CC3C2=O)cc1 (stereo unspecified) | inactive |  |
| CCN(C(=O)COC(=O)c1cc(S(=O)(=O)N2CCc3ccccc32)ccc1OC)C1CCS(=O)(=O)C1 (stereo unspecified) | inactive |  |
| COc1cc(CC(=O)N/N=C/c2ccccc2)c([N+](=O)[O-])cc1OC | inactive |  |
| CCOC(=O)c1cc2c(=O)[nH]c(C(Cl)(Cl)Cl)nc2o1 | inactive |  |
| CCOc1ccc2c(c1)cc(CN(C(=O)CC)C1CCCCC1)c1nnnn12 | 31.6 µM (active) |  |
| Cc1ccnc(NC(=O)CCC(=O)N(CC(=O)NCCc2ccccc2)Cc2cccs2)c1 | 14.1 µM (active) |  |
| O=C(Nc1ccc(Cl)cc1)/C(=C1\CCCN1)[N+](=O)[O-] | inactive |  |
| CCN(c1ccccc1)S(=O)(=O)c1ccc2[nH]c(=O)[nH]c2c1 | inactive |  |
| O=C(N1CCCC1)C12CC3CC(C1)CC(C(=O)N1CCCC1)(C3)C2 | inactive |  |
| O=C1c2oc3ccc(Br)cc3c(=O)c2C(c2cccc(F)c2)N1CCO (stereo unspecified) | inactive |  |

| Compound | Potency | activity, negative = inhibition |
| --- | --- | --- |
| Cc1cc(NC(=O)CN2C(=O)NC(CCc3ccccc3)C2=O)no1 (stereo unspecified) | inactive |  |
| Cc1ccc(S(=O)(=O)N2CCC(C(=O)OCC(=O)N3CC(=O)Nc4ccccc43)CC2)cc1 | 12.6 µM (active) |  |
| O=C(NCc1cccs1)c1cc(-c2ccccn2)nc2ccc(Br)cc12 | inactive |  |
| COc1ccc(C(=O)NNC(=S)NC(=O)c2ccccc2[N+](=O)[O-])cc1 | inactive |  |
| CSc1nc2ccccc2c(=O)n1Cc1ccc(F)cc1 | inactive |  |
| NC(=O)CC[C@@H]1NC(=O)[C@H](CO)NC(=O)c2cc([N+](=O)[O-])cc(I)c2NCC[C@@H](C(N)=O)NC1=O | 12.6 µM (active) |  |
| CCOC(=O)c1sc(NC(=O)CSc2nc(C)cc(C(F)(F)F)n2)c(C#N)c1C | 2.24 µM (active) |  |
| CC(=O)C1=C(C)NC(C)=C(C(C)=O)C1c1cn(-c2ccccc2)nc1-c1cccs1 | inactive |  |
| O=C(NCc1csc(-c2cccs2)n1)C1CC1 | inactive |  |
| Cc1ccc(Oc2ccc(N)cc2)cc1 | 17.8 µM (active) |  |
| CN(C)/C=C1/C(=O)Nc2ccccc21 | inactive |  |
| COc1ccccc1-n1ccnc1SCC(=O)NC(C)(C)C | inactive |  |
| COc1cc2nc(CN(C)Cc3ccc(F)cc3)[nH]c(=O)c2cc1OC | inactive |  |
| N=c1c2c3c(sc2ncn1N)CCCC3 | inactive |  |
| COC(=O)CCNc1ccc2c(c1)OCCO2 | inactive |  |
| Cc1cccc(N(CC(=O)N2CCOCC2)S(C)(=O)=O)c1 | inactive |  |
| CCn1cc(/C=C2/SC(=S)NC2=O)c(C)n1 | inactive |  |
| CCOC(=O)N1CCN(Cc2nc3c(c(=O)n(C)c(=O)n3C)n2Cc2ccccc2)CC1 | 0.126 µM (active) |  |
| CCCCNc1nc2c(c(=O)[nH]c(=O)n2C)n1CCOc1ccccc1 | inactive |  |
| O=C(Nc1ccc(F)cc1)C1CCN(C(=O)c2ccc([N+](=O)[O-])cc2)CC1 | inactive |  |
| NC(=O)c1ccc(N2CCOCC2)nc1 | inactive |  |
| O=C(Cn1cnc2c(nnn2-c2ccccc2)c1=O)N1CCC(Cc2ccccc2)CC1 | inactive |  |

| Compound | Potency | activity, negative = inhibition |
| --- | --- | --- |
| O=C(c1ccncc1)c1ccc([N+](=O)[O-])cc1 | inactive |  |
| Cc1nnc(SCC(N)=O)n1CC1CCCO1 (stereo unspecified) | inactive |  |
| CCCCN1C(=O)/C(=C2/C=CC=CN2C)SC1=S | 22.4 µM (active) |  |
| O=C(C1CCN(C2CCN(Cc3ccc4cc(F)ccc4n3)CC2)CC1)N1CCCC1 | inactive |  |
| O=C1CSC(c2cccc(F)c2)N1c1ccccc1F (stereo unspecified) | 14.1 µM (active) |  |
| CCN(CC)C(=O)N(CC)Cc1ccccc1 | inactive |  |
| CCC1CCCCN1CCNS(=O)(=O)c1ccc2c(c1)CCN2C(C)=O (stereo unspecified) | inactive |  |
| O=C(COC(=O)c1cnc(Cl)c(Cl)c1)NCc1ccco1 | 20 µM (active) |  |
| O=C1Nc2ccc(Br)cc2/C1=N/N=C/C1=C(N2CCOCC2)C(=C\c2ccccc2)/CC1 | 8.91 µM (active) |  |
| CCn1c(SCC(=O)NCc2ccco2)nnc1-c1ccc(N)cc1 | inactive |  |
| OC(CN=c1sc2ccccc2n1CC(O)COc1ccccc1)COc1ccccc1 (stereo unspecified) | 2.82 µM (active) |  |
| CSCC(=O)N1CCCC(C(=O)c2cc(F)ccc2F)C1 (stereo unspecified) | 10 µM (active) |  |
| COc1ccc(C(=O)Nc2ccc3c(c2)OCO3)cc1OC | inactive |  |
| CC(C)[C@@H]1NC(=O)c2cc([N+](=O)[O-])cc(I)c2NCCC[C@@H](C(=O)NC(CC(=O)O)C(N)=O)NC(=O)[C@H](CO)NC1=O (stereo partly specified) | inactive |  |
| Cc1cc(C)c(C2C3=C(Nc4c2c(C)nn4-c2ccccn2)c2ccccc2C3=O)c(C)c1 (stereo unspecified) | inactive |  |
| O=C(CSc1cccc[n+]1[O-])NCCCc1ccccc1 | inactive |  |
| COc1cc(NC(=O)c2cccnc2SC)cc(OC)c1 | inactive |  |
| CCCn1nc(Oc2nc(NC(C)C)nc(N(C)C)n2)ccc1=O | inactive |  |
| O=C(NCc1ccccc1Cl)C1CCN(S(=O)(=O)N2CCOCC2)CC1 | inactive |  |
| CC(C)c1ccc(N2CCN(C(=O)c3ccccc3NC(=O)/C=C(\C(=O)O)c3ccccc3)CC2)cc1 | 22.4 µM (active) |  |
| O=C(O)/C=C/c1ccc(OCCCF)cc1 | inactive |  |
| COC(=O)C(C)N=Cc1ccccc1 (stereo unspecified) | inactive |  |

| Compound | Potency | activity, negative = inhibition |
| --- | --- | --- |
| Cc1ccccc1CN1CCN(C(=O)c2cccc(F)c2)CC1 | 15.8 µM (active) |  |
| COc1cc(CNc2ncn[nH]2)ccc1OCc1ccccc1C | inactive |  |
| CC(=O)NC1(c2ccc(F)cc2)CCN(C(=O)c2c(F)cccc2F)CC1 | inactive |  |
| Cc1ccc(NC(=S)N(CCN2CCCCC2)Cc2ccco2)cc1C | inactive |  |
| COc1ccc(CN2CCC(c3nc4ccc(Cl)cc4[nH]3)CC2)cc1 | inactive |  |
| CC(C)(c1ccccc1)c1ccc(OCCN)cc1 | inactive |  |
| CCn1c(CSc2nc(C)cc(C)n2)nnc1SCC(N)=O | inactive |  |
| CCCC1NC(=S)NC(C)=C1C(C)=O (stereo unspecified) | inactive |  |
| CCOC(=O)n1c(SCC(=O)N(CC)CC)nc2ccccc21 | inactive |  |
| Cn1c(-c2ccccc2)c[n+]2c1CCCCC2 | inactive |  |
| O=c1[nH]n(-c2ccc([N+](=O)[O-])cc2)c(=O)c2ccccc12 | inactive |  |
| COC(=O)CNC(=O)c1ccc(OC2CCN(C(=O)C3CC3)CC2)cc1 | inactive |  |
| O=C(c1ccc(F)cc1)C1CCN(Cc2cn[nH]c2-c2ccccc2)CC1 | inactive |  |
| CCOC(=O)c1ccc[n+](CC(=O)Nc2ccccc2OC(F)F)c1 | inactive |  |
| CC(=O)Nc1ccc(Nc2c([N+](=O)[O-])cc(S(C)(=O)=O)cc2[N+](=O)[O-])cc1 | inactive |  |
| Cc1c(NS(=O)(=O)c2ccc(NC3CCCC3)c([N+](=O)[O-])c2)c(=O)n(-c2ccccc2)n1C | inactive |  |
| C=C(C)Cn1c(N2CCCC2)nc2c1c(=O)[nH]c(=O)n2C | inactive |  |
| COc1ccc(C2OC(=O)CC2C(=O)NC(C)C)cc1 (stereo unspecified) | 15.8 µM (active) |  |
| Cc1cc2c(cc1C)NC(c1ccccn1)C1=C(CC(C)(C)CC1=O)N2 (stereo unspecified) | 14.1 µM (active) |  |
| O=C(CN1CCOCC1)Nc1ccccc1 | inactive |  |
| Cc1ccc(-c2csc(NNC(=O)c3ccccc3)n2)cc1 | inactive |  |
| Cc1ccccc1C1=N/C(=C/c2cccnc2)C(=O)O1 | inactive |  |

| Compound | Potency | activity, negative = inhibition |
| --- | --- | --- |
| Cc1ccnc(N2C(=O)c3ccccc3C2Nc2ccc3c(c2)OCCO3)c1 (stereo unspecified) | inactive |  |
| COc1ccc(CCn2c(NCCCN3CCOCC3)nc3c2c(=O)[nH]c(=O)n3C)cc1 | inactive |  |
| CCOC(=O)COc1ccc([N+](=O)[O-])cc1 | inactive |  |
| CCN(CC)CCCNC(=O)Cn1cnc2sc(C)c(S(=O)(=O)N3CCN(c4ncccn4)CC3)c2c1=O | inactive |  |
| CCN(CC)S(=O)(=O)c1cccc(-c2n[nH]c(=S)n2/N=C/c2ccc(C(=O)OC)cc2)c1 | 22.4 µM (active) |  |
| COc1cccc(NC(=O)COC(=O)CCOc2ccccc2OC)c1 | inactive |  |
| CC1CCCN(C(=O)Cn2c(=O)oc3ccccc32)C1 (stereo unspecified) | inactive |  |
| COc1cccc(C2c3[nH]c4ccccc4c3CCN2Cc2cccc(C)n2)c1 (stereo unspecified) | inactive |  |
| O=C(O)c1ccc(Cl)c(S(=O)(=O)Nc2ccccc2Cl)c1 | inactive |  |
| COc1ccc(/C=C(/CC(=O)Nc2ccc(C)cc2)c2nc3ccccc3s2)cc1 | inactive |  |
| CCOC(=O)c1c(C)oc2ccc(OCC(=O)N(CC)CC)cc12 | 11.2 µM (active) |  |
| CCOC(=O)Cn1nnnc1C | inactive |  |
| Cc1ccc(NC(=O)CSc2nnc(COc3ccccc3C)o2)cc1 | inactive |  |
| COc1ccc2c(c1)CCc1c(C(=O)Nc3c(C)n(C)n(-c4ccccc4)c3=O)noc1-2 | inactive |  |
| COc1ccc(/C=N/n2c(C)cc(C)cc2=O)cc1 | inactive |  |
| COc1cc(C2/C(=C(\O)c3ccc4c(c3)CC(C)O4)C(=O)C(=O)N2Cc2ccco2)ccc1O (stereo unspecified) | inactive |  |
| C/C(=N/OC(=O)c1cccc(C(F)(F)F)c1)c1cnccn1 | inactive |  |
| O=C(CSc1ncn[nH]1)NCc1ccc2c(c1)OCO2 | inactive |  |
